Test results from PubChem BioAssay (Tox21).
Records with an inconclusive call do not appear. Active and inactive are the calls of the source. Unless noted, calls come from the whole dose curve; as a rule, active = well fitted curve in the direction sought with a large enough effect in the repeat runs; inconclusive = weak or mixed curves; inactive = no such curve, though single readings can be large; an effect the other way counts as inactive or inconclusive.

Tests used:
[1] = qHTS assay to identify aromatase inhibitors - cell viability counter screen (AID 743084);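 note: cells stimulated with testosterone during compound exposure; nearly all actives have a fitted effect of over 55% in size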
[2] = biological target: Aryl hydrocarbon receptor (Homo sapiens) (UniProt P35869); assay: qHTS assay to identify small molecule that activate the aryl hydrocarbon receptor (AhR) signaling pathway (AID 743085);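 note: HG2L7.5c1 human HepG2 liver cells with stably integrated DRE-driven firefly reporter; series mostly up to about 70 µM; nearly all actives have a fitted effect of over 15% in size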
Chain of Aryl hydrocarbon receptor (Homo sapiens) (P35869 whole entry, looked up): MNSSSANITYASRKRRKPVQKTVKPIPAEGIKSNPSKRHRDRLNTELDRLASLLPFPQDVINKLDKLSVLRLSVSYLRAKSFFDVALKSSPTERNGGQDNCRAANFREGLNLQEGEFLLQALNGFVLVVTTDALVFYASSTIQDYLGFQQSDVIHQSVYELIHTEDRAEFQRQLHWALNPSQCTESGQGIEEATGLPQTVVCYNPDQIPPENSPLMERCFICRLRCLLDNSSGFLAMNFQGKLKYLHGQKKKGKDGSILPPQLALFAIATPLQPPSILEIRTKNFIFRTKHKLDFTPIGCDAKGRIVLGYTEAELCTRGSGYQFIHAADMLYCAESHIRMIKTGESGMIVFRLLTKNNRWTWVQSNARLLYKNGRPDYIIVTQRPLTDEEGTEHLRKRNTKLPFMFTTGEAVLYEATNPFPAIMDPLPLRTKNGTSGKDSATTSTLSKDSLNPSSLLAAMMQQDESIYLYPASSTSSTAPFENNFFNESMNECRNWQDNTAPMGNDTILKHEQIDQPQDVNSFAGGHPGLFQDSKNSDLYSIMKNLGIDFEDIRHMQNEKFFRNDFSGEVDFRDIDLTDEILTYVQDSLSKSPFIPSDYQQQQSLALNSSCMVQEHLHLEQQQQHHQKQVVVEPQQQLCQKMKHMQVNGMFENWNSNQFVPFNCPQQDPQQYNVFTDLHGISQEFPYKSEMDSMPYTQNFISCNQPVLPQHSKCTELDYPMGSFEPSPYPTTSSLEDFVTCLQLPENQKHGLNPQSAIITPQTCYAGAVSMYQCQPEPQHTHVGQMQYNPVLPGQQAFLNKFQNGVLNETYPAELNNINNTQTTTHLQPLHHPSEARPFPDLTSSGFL
Summary of the method: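 HepG2 cells (HG2L7.5c1) stably carrying a firefly luciferase reporter driven by 20 dioxin responsive elements were exposed to compound for 24 h at 37C after a 5 h settling period; luminescence rise (ONE-Glo) indicated activation.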

[3] = qHTS assay to identify small molecule that activate the aryl hydrocarbon receptor (AhR) signaling pathway - cell viability counter screen (AID 743086);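 note: HepG2 liver cells carrying the AhR DRE luciferase reporter; series mostly up to about 70 µM; nearly all actives have a fitted effect of over 45% in size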
Summary of the method: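 Cytotoxicity counter screen: CellTiter-Fluor signal (30 min, 37 C) in 4000 HepG2 cells/well carrying the DRE-luciferase reporter, following 24 h compound exposure at 37 C.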

[4] = biological target: Peroxisome proliferator-activated receptor gamma (Homo sapiens) (UniProt P37231); assay: qHTS assay to identify small molecule agonists of the peroxisome proliferator-activated receptor gamma (PPARg) signaling pathway (AID 743094; active = well fitted activation curve with a large enough effect in the signal ratio in the repeat runs, not every such curve was filed as active; the % refers to the signal ratio)
Chain of Peroxisome proliferator-activated receptor gamma (Homo sapiens) (P37231 whole entry, looked up): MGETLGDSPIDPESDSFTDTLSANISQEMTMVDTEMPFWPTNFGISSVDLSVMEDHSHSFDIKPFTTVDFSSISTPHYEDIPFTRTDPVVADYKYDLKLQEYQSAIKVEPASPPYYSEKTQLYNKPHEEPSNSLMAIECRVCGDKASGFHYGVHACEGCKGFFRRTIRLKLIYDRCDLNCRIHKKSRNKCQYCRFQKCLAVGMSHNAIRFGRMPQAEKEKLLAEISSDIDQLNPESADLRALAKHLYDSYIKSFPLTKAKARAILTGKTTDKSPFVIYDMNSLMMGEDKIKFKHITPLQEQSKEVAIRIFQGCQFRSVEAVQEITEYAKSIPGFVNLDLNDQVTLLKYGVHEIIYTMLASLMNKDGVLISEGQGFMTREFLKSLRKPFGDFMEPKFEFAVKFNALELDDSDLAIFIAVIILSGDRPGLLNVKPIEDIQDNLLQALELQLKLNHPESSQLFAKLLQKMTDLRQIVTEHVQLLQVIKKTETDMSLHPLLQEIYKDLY
Summary of the method: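 HEK293H PPARg-bla cells, 5 h settle at 37C/5% CO2; compound (DMSO) 17 h, 37C; B/G FRET substrate 1 h RT; fluorescence intensity read-out. qHTS format.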

[5] = biological target: Peroxisome proliferator-activated receptor gamma (Homo sapiens) (UniProt P37231); assay: qHTS assay to identify small molecule antagonists of the peroxisome proliferator-activated receptor gamma (PPARg) signaling pathway (AID 743191; calls by dose curve; note: series mostly up to about 63 µM; nearly all actives have a fitted effect of over 30% in size)
Summary of the method: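 Beta-lactamase reporter under UAS control in HEK293H PPARg-bla cells; compound treatment 17 h at 37C. Read-out: fluorescence intensity after 1 h room-temperature incubation with LiveBLAzer B/G FRET substrate.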

[6] = qHTS assay to identify small molecule antagonists of the peroxisome proliferator-activated receptor gamma (PPARg) signaling pathway - cell viability counter screen (AID 743194); note: nearly all actives have a fitted effect of over 55% in size
Summary of the method: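 Viability was measured as CellTiter-Glo luminescence in GeneBLAzer PPARg UAS-bla HEK293H cells. These cells had been exposed 17 h at 37 C to compounds together with rosiglitazone at 50 nM final, with the beta-lactamase readout taken in the same wells.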

[7] = qHTS assay for small molecule agonists of the antioxidant response element (ARE) signaling pathway (AID 743202; active = well fitted activation curve with a large enough effect in the signal ratio in the repeat runs, not every such curve was filed as active; the % refers to the signal ratio)
Summary of the method: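 Beta-lactamase reporter activity, read as fluorescence intensity, reflects ARE/Nrf2 pathway induction in HepG2 cells after 16 h compound exposure at 37 C; substrate loading was 2 h at room temperature.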

[8] = qHTS assay for small molecule agonists of the antioxidant response element (ARE) signaling pathway - cell viability counter screen (AID 743203; calls by dose curve; note: nearly all actives have a fitted effect of over 55% in size)
Summary of the method: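 Luminescence read-out (CellTiter-Glo, 30 min at room temperature) measured cell viability in the same wells as the ARE beta-lactamase reporter. HepG2 ARE-bla cells were treated with compounds for 16 hrs at 37C/5% CO2.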

[9] = qHTS assay for small molecule activators of the heat shock response signaling pathway - cell viability counter screen (AID 743209); note: nearly all actives have a fitted effect of over 50% in size
Summary of the method: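 HSE-bla HeLa; 1500 cells/well; overnight 37 C, 5% CO2; compound 5 h 37 C; LiveBLAzer B/G substrate 2.5 h RT; CellTiter-Glo 30 min RT; luminescence.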

[10] = qHTS assay for small molecule activators of the heat shock response signaling pathway (AID 743210; active = well fitted activation curve with a large enough effect in the signal ratio in the repeat runs, with a control signal flat, not every such curve was filed as active; the % refers to the signal ratio;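 note: HeLa cells with beta-lactamase reporter driven by heat shock elements; series mostly up to about 63 µM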)
Summary of the method: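 Fluorescence from a cleaved B/G FRET substrate (2.5 h, room temp) reports HSE-driven beta-lactamase in HeLa cells treated 5 h at 37 C with DMSO-dissolved compounds.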
% is set by controls: 0 for no effect and ±100 for the full control effect.

COc1cc(C(=O)N2CCCCCCC2)cc(OC)c1OC
inactive: Potency [1] | Potency [2] | Potency [3] | outcome [4] | Potency [5] | outcome [6] | Potency [7] | Potency [8] | outcome [9]

O=C1OC(=O)C2CCCCC12 (stereo not drawn)
inactive: Potency [1] | Potency [2] | Potency [3] | outcome [4] | Potency [5] | outcome [6] | Potency [7] | Potency [8] | outcome [9] | outcome [10]

O=C(O)CN(CCOCCOCCN(CC(=O)O)CC(=O)O)CC(=O)O
inactive: Potency [1] | Potency [2] | Potency [3] | outcome [4] | ratio activity, negative = inhibition [5] -4.72% [at 0.55 µM] | activity change, negative = cytotoxicity [6] 11.4% [at 0.55 µM] | activation [7] 8.1% [at 0.756 µM] | viability change, negative = cytotoxic [8] 1.75% [at 0.756 µM] | activity change, negative = cytotoxicity [9] -15.4% [at 0.55 µM] | activation [10] 0.198% [at 0.55 µM]

COCCc1ccc(OCC(O)CNC(C)C)cc1 (stereo not drawn)
inactive: Potency [1] | Potency [2] | Potency [3] | outcome [4] | Potency [5] | outcome [6] | Potency [7] | Potency [8] | outcome [9]

C=C[Si](OC(=C)C)(OC(=C)C)OC(=C)C
inactive: Potency [1] | Potency [2] | Potency [3] | outcome [4] | Potency [5] | outcome [6] | Potency [7] | Potency [8] | outcome [9] | outcome [10]

CCCc1cc(C(N)=S)ccn1
inactive: Potency [1] | Potency [2] | Potency [3] | outcome [4] | Potency [5] | outcome [6] | Potency [7] | Potency [8] | outcome [9] | outcome [10]

CCn1nc(C(=O)O)c(=O)c2cc3c(cc21)OCO3
inactive: Potency [1] | Potency [2] | Potency [3] | outcome [4] | Potency [5] | outcome [6] | Potency [7] | Potency [8] | outcome [9] | outcome [10]

CCO[Si](CCC1CCC2OC2C1)(OCC)OCC (stereo not drawn)
inactive: Potency [1] | Potency [2] | Potency [3] | outcome [4] | Potency [5] | outcome [6] | Potency [7] | Potency [8] | outcome [9] | outcome [10]

C=COCC1CCC(CO)CC1 (stereo not drawn)
inactive: Potency [1] | Potency [2] | Potency [3] | outcome [4] | Potency [5] | outcome [6] | Potency [7] | Potency [8] | outcome [9]

CC(C)(O)C(=O)c1ccccc1
inactive: Potency [1] | Potency [2] | Potency [3] | outcome [4] | Potency [5] | outcome [6] | Potency [7] | Potency [8] | outcome [9] | outcome [10]

OC[C@]1(O)OC[C@@H](O)[C@H](O)[C@@H]1O
inactive: Potency [1] | Potency [2] | Potency [3] | outcome [4] | Potency [5] | outcome [6] | Potency [7] | Potency [8] | outcome [9] | outcome [10]

C[C@H]1C[C@@H](O)CC(C)(C)C1
inactive: Potency [1] | Potency [2] | Potency [3] | outcome [4] | Potency [5] | outcome [6] | Potency [7] | Potency [8] | outcome [9]

CC(=O)OCC(CCn1cnc2cnc(N)nc21)COC(C)=O
inactive: Potency [1] | Potency [2] | Potency [3] | outcome [4] | Potency [5] | outcome [6] | Potency [7] | Potency [8] | outcome [9]

Cc1cccn2c(=O)c(-c3nnn[nH]3)cnc12
inactive: Potency [1] | Potency [2] | Potency [3] | outcome [4] | Potency [5] | outcome [6] | Potency [7] | Potency [8] | outcome [9] | outcome [10]

CC(=O)OCC(=O)[C@@]1(O)CCC2C3CCC4=CC(=O)CC[C@]4(C)C3[C@@H](O)C[C@@]21C (stereo partly drawn)
inactive: Potency [1] | Potency [2] | Potency [3] | outcome [4] | Potency [5] | outcome [6] | Potency [7] | Potency [8] | outcome [9] | outcome [10]

CC(C)(CC(=O)O)C(=O)O
inactive: Potency [1] | Potency [2] | Potency [3] | outcome [4] | Potency [5] | outcome [6] | Potency [7] | Potency [8] | outcome [9] | outcome [10]

O=c1cc(CO)occ1O
inactive: Potency [1] | Potency [2] | Potency [3] | outcome [4] | Potency [5] | outcome [6] | Potency [7] | Potency [8] | outcome [9] | outcome [10]

Nc1cc(=O)[nH]c(N)n1
inactive: Potency [1] | Potency [2] | Potency [3] | outcome [4] | Potency [5] | outcome [6] | Potency [7] | Potency [8] | outcome [9] | outcome [10]

CN1C(=O)N(C)C(O)C1O (stereo not drawn)
inactive: Potency [1] | Potency [2] | Potency [3] | outcome [4] | Potency [5] | outcome [6] | Potency [7] | Potency [8] | outcome [9]

COC(C)(C)CCCC(C)CC=O (stereo not drawn)
inactive: Potency [1] | Potency [2] | Potency [3] | outcome [4] | Potency [5] | outcome [6] | Potency [7] | Potency [8] | outcome [9] | outcome [10]

Nc1ccccc1S(=O)(=O)O
inactive: Potency [1] | Potency [2] | Potency [3] | outcome [4] | Potency [5] | outcome [6] | Potency [7] | Potency [8] | outcome [9] | outcome [10]

N=C(N)c1ccccc1
inactive: Potency [1] | Potency [2] | Potency [3] | outcome [4] | Potency [5] | outcome [6] | Potency [7] | Potency [8] | outcome [9] | outcome [10]

C[C@H](NC(CCc1ccccc1)C(=O)O)C(=O)N1CCC[C@H]1C(=O)O (stereo partly drawn)
inactive: Potency [1] | Potency [2] | Potency [3] | outcome [4] | Potency [5] | outcome [6] | Potency [7] | Potency [8] | outcome [9] | outcome [10]

CC/C=C\CCOC(C)=O
inactive: Potency [1] | Potency [2] | Potency [3] | outcome [4] | Potency [5] | outcome [6] | Potency [7] | Potency [8] | outcome [9]
